{"source": "PubChem BioAssay (NCATS)", "note": "Starred links: 1 amine or outer side, 2 acyl side, 3 side chain; linkers in the order of their positions; H or OH if unused. Positions of bridges follow the written chain, without caps; N, C: chain ends. Non-standard residues stand in square brackets, D forms with d. Residues, ends and D or L forms follow the SMILES beside them. *: point of attachment. X2 = NC1=C[C@@H](O)C[C@H]([C@H](N[*:1])C(=O)[*:2])N1; ΔAla(3-NHCONH2) = NC(=O)NC=C(N)C(=O)O; β3hOrn = NCCC[C@H](N)CC(=O)*; Dap = NC[C@H](N)C(=O)O"}
{"assay": "qHTS profiling of the MIPE4 collection as inhibitors of Plasmodium falciparum (3D7) proliferation (AID 743344);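 further: scaled between DMSO vehicle wells and 0.29 µM artemisinin as full inhibition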", "conditions": "P. falciparum 3D7 in erythrocytes, SYBR Green DNA fluorescence, 72 h; at 28.5 µM", "method_in_brief": "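Parasite DNA was quantified by SYBR Green I fluorescence (ex 485, em 535 nm) after overnight lysis in saponin/Triton buffer at room temperature. Cultures at 0.3% parasitemia and 2.5% hematocrit were first exposed to compound for 72 h at 37 C; signals were normalised to artemisinin (0.29 uM) and vehicle wells.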", "units": {"parasite growth, % of DMSO control": "%"}}
{"molecule": "COC1=C2C[C@H](C)C[C@H](OC)[C@@H](O)[C@@H](C)C=C(C)[C@H](OC(N)=O)[C@@H](OC)C=CC=C(C)C(=O)NC(=CC1=O)C2=O", "parasite growth, % of DMSO control": 5.44}
{"molecule": "CCCC[C@@H]1C[C@@H](C(=O)NC([C@H](C)Cl)[C@H]2O[C@H](S)[C@H](O)[C@@H](O)[C@@H]2O)N(C)C1", "note": "(some centres not stated)", "parasite growth, % of DMSO control": 29.2}
{"molecule": "CN[C@@H]1[C@@H](O[C@H]2[C@H](O[C@H]3[C@H](O)[C@@H](O)[C@H](N=C(N)N)[C@@H](O)[C@H]3N=C(N)N)O[C@@H](C)[C@]2(O)C=O)O[C@@H](CO)[C@H](O)[C@H]1O", "parasite growth, % of DMSO control": 93.9}
{"molecule": "O=CN(O)CCCP(=O)(O)O", "parasite growth, % of DMSO control": 14.4}
{"molecule": "CC(C)=CCCC(C)=CCNCCNC1C2CC3CC(C2)CC1C3", "note": "(configuration not stated)", "parasite growth, % of DMSO control": 4.83}
{"molecule": "C[C@]1(COc2ccc(N3CCC(Oc4ccc(OC(F)(F)F)cc4)CC3)cc2)Cn2cc([N+](=O)[O-])nc2O1", "parasite growth, % of DMSO control": 81.7}
{"molecule": "CN(C)CCC=C1c2ccccc2COc2ccccc21", "parasite growth, % of DMSO control": 86.6}
{"molecule": "CN([C@@H](Cc1ccc(O[S+](=O)([O-])c2cccc3cnccc23)cc1)C(=O)N1CCN(C(=O)OCc2ccccc2)CC1)[S+](=O)([O-])c1cccc2cnccc12", "parasite growth, % of DMSO control": 4.76}
{"molecule": "CC(=O)NCC1CN(c2ccc(N3CCOCC3)c(F)c2)C(=O)O1", "note": "(configuration not stated)", "parasite growth, % of DMSO control": 91.2}
{"molecule": "C[C@H]1CCN(C(=O)CC#N)C[C@H]1N(C)c1ncnc2[nH]ccc12", "parasite growth, % of DMSO control": 69.9}
{"molecule": "COc1cc(C)c2c(Oc3cccc(C(F)(F)F)c3)c(OC)cc(NCCCC(C)N)c2n1", "note": "(configuration not stated)", "parasite growth, % of DMSO control": 3.66}
{"molecule": "COc1ccc(S(=O)(=O)N(CCO)c2ccccc2CN(C)CC=Cc2ccc(Cl)cc2)cc1", "parasite growth, % of DMSO control": 6.17}
{"molecule": "Cc1nc2c(C#N)cccc2n1-c1ccc(C(=O)NC2CC2)s1", "parasite growth, % of DMSO control": 6.59}
{"molecule": "CC1(C)O[C@@H]2[C@H]3OC(C)(C)O[C@]3(COS(N)(=O)=O)OC[C@H]2O1", "parasite growth, % of DMSO control": 103}
{"molecule": "C[C@H]1Cc2c([nH]c3cc(Cl)c(F)cc23)[C@@]2(N1)C(=O)Nc1ccc(Cl)cc12", "parasite growth, % of DMSO control": 5.02}
{"molecule": "CN(C(=O)OC(C)(C)C)[C@@H](Cc1ccc(O[S+](=O)([O-])c2cccc3cnccc23)cc1)C(=O)N1CCN(C(=O)OCc2ccccc2)CC1", "parasite growth, % of DMSO control": 5.7}
{"molecule": "CC(C)(C)OC(=O)N[C@@H](Cc1ccc(O[S+](=O)([O-])c2cccc3cnccc23)cc1)C(=O)Nc1ccc(-c2ccccc2)cc1", "parasite growth, % of DMSO control": 5.81}
{"molecule": "NCCC[C@H](N)CC(=O)N[C@H]1CNC(=O)[C@H]([C@H]2C[C@H](O)C=C(N)N2)NC(=O)C(=CNC(N)=O)NC(=O)[C@H](CO)NC(=O)[C@H](CO)NC1=O", "note": "(β3hOrn-[Dap]SS[ΔAla(3-NHCONH2)][X2]; lactam 1-C)", "parasite growth, % of DMSO control": 96}
{"molecule": "C[C@H]1C[C@H]2C3CCC4=CC(=O)C=C[C@@]4(C)[C@@]3(Cl)[C@@H](O)CC2(C)[C@@]1(OC(=O)c1ccco1)C(=O)CCl", "note": "(some centres not stated)", "parasite growth, % of DMSO control": 5.13}
{"molecule": "CCN(CC)CCOc1ccc2c(=O)c3ccc(Cl)cc3n(CCN(CC)CC)c2c1", "parasite growth, % of DMSO control": 4.98}
{"molecule": "CO[C@H]1C=CO[C@@]2(C)Oc3c(C)c(O)c4c(O)c(c(C=NN5CCN(C)CC5)c(O)c4c3C2=O)NC(=O)C(C)=CC=CC(C)[C@H](O)[C@@H](C)[C@@H](O)[C@@H](C)[C@@H](OC(C)=O)[C@H]1C", "note": "(some centres not stated)", "parasite growth, % of DMSO control": 4.07}
{"molecule": "CCOc1ccc(F)cc1C1(O)C(N)=Nc2ccc(Cl)cc21", "note": "(configuration not stated)", "parasite growth, % of DMSO control": 5.08}
